The whole screen tested about 48,000 compounds, of which about 13,000 (27%) showed an effect of 50% or more. The list shows a part of the results.
system: Wolbachia pipientis; experiment: Anti-Wolbachia Cell-Based Screen; format: functional; set-up: scale not given: in the data most compounds retested in dose-response had high values; conditions: 5 µM

SMILES | Percent Effect [%]
CCC(O)(CNCc1ncc[nH]1)c1ccc(Br)cc1 (stereo not drawn) | -2.159
COc1cccc(-c2nc(CNCCCn3cccn3)cs2)c1 | 28.1
CC(C)c1noc(CCC(=O)N2CCCC(n3ccnc3)C2)n1 (stereo not drawn) | 13.44
CC(NCc1c(C(C)C)nn(C)c1N1CCOCC1)C(N)=O (stereo not drawn) | 1.644
O=c1[nH]c(CN(Cc2ccco2)C2CCCC2)nc2ccccc12 | 5.367
Cc1noc(C)c1CNc1cccc(C(=O)N2CCCC(O)C2)c1 (stereo not drawn) | 6.213
CN(Cc1ccnc2ccccc12)C1CCS(=O)(=O)C1.O=C(O)CC(O)(CC(=O)O)C(=O)O (stereo not drawn) | 102.4
Cc1cncc(C(=O)N[C@@H]2CC[C@@H](N3CCOCC3)[C@@H]2O)c1 | 120
CCS(=O)(=O)Cc1ccn(-c2cccc(F)c2)n1 | -0.3225
COc1ccc(CCNC(=O)C2CC2)c(Cl)c1 | -15.6
CNC(=O)NC(=O)CN1CCN(c2ccc(C(=O)OC)cc2)CC1C (stereo not drawn) | 123.3
CNC(=O)[C@@H]1CC[C@@H]2[C@@H](CCN2Cc2cn(C)c3ccccc23)O1.O=C(O)C(F)(F)F | 12.94
Cc1cc(C)n(CC2CCCN2CCCS(=O)(=O)N(C)C)n1 (stereo not drawn) | -14.18
O=C(c1cccnc1-c1ccc2c(c1)OCCO2)N1CCCC1 | -9.168
O=C(C[C@@H]1COC[C@H]2CN(C(=O)c3cccnc3)C[C@@H]12)N1CCOCC1.O=C(O)C(F)(F)F | 132.5
CC(C)Nc1nc(N2CCCC2)nc2c1CCN(S(C)(=O)=O)CC2.O=C(O)C(F)(F)F.O=C(O)C(F)(F)F | 110.6
CCOc1cccc(CCNC(=O)Cc2ccn[nH]2)n1 | -27.67
CC(C)Nc1ncc(CN2C[C@@H](CN3CCC(O)CC3)[C@@H](CO)C2)cn1 | -6.538
CCn1cc(NC(=O)NCC(O)CN2CCc3ccccc3C2)cn1 (stereo not drawn) | 9.53
CCn1cnnc1C1CCN(C(=O)c2ccc(OC(C)C)nc2)CC1 | 106.8

SMILES | Percent Effect [%]
CCc1cnc(CN(C(C)=O)C2CCN(CCc3cnn(C)c3)C2)o1 (stereo not drawn) | 11.37
COCc1ncn(Cc2nc(-c3ccc(OC)cc3F)oc2C)n1 | -0.9498
CCc1cnc(NCC(C)Oc2cccnc2)nc1 (stereo not drawn) | 7.623
N#CCCCn1nnnc1Cc1ccc(Br)cc1 | -5.124
O=C(Nc1cncc(Br)c1O)c1ccon1 | -9.076
CC(c1cccnc1)N1CCN(C(=O)NCc2cnn(C)c2)CC1 (stereo not drawn) | -9.128
O=C(Cc1ccccc1)N1CCOC(c2nc(-c3ncccn3)no2)C1 (stereo not drawn) | 104.4
CNC(=O)C1CN(C)CCN1c1nc(C)cc(C)n1 (stereo not drawn) | 94.41
CC(c1ccc(F)c(F)c1)N(C)CCS(=O)(=O)CCC(N)=O (stereo not drawn) | 2.944
COc1ccc(CN2C[C@@H](CN(C)C)[C@@H](CO)C2)cc1CN1CCCC1 | 7.819
COc1ccc(CC(=O)N2CC[C@H](CO)[C@H](O)C2)c(OC)c1 | 2.348
CN1CC2(COCCN(C(=O)c3ccco3)C2)OCC1=O (stereo not drawn) | -13.58
Cc1ccccc1OC1CCN(S(=O)(=O)c2c(C)n[nH]c2C)CC1 | 120.4
CCCN(CC1COc2ccccc2O1)C(=O)c1ncoc1CC (stereo not drawn) | -65.56
O=C(Cn1c(=O)oc2ccccc21)N1Cc2cnn(CCO)c2C1 | -5.203
O=C1NC2(Cc3ccccc31)CN(CC1CCOCC1)C2 | 125.6
NC(=O)C1CCN(C(=O)C2SCCc3sccc32)CC1 (stereo not drawn) | -9.27
Cc1ccsc1C(=O)NCCCn1nc2ccccn2c1=O | -12.31
O=C(NCCc1ccccc1)N1CC[C@@H]2CNS(=O)(=O)[C@@H]2CC1 | -17.14
CN(C)CC1CN(Cc2coc(-c3cccs3)n2)CCO1 (stereo not drawn) | -7.744

SMILES | Percent Effect [%]
O=C1OCCN1CCS(=O)(=O)c1cccc(Cl)c1 | -8.046
Cc1ccc(Cc2cnc(C3CCNCC3)cn2)cc1.Cl | 94.42
Cc1noc(C(C)N2CCN(CCC(=O)N3CCOCC3)CC2)n1 (stereo not drawn) | 136
CCSCCC(=O)Nc1ncn(Cc2ccccc2)n1 | -26.44
COCCN1CCN(Cc2ccc(C(C)=O)cc2)[C@H]2CS(=O)(=O)C[C@H]21 | -2.157
COc1cc(-c2nc3c([nH]2)CCCNC3=O)ccc1OC(C)C | 84.8
COc1ccc(CN2C[C@@H]3CN(S(=O)(=O)C4CC4)C[C@@H]3C2=O)cc1 | -20.01
CC(=O)Nc1ccc2nc(CN(C)Cc3noc(C)n3)ccc2c1 | 88.54
Cc1cc(C(=O)N2CCCC2c2nnc3n2CCCCC3)no1 (stereo not drawn) | -10.19
CN(Cc1cccs1)C(=O)CNC1CCc2ncnn2C1 (stereo not drawn) | -0.9071
CC(CC#N)N1CCN(C(=O)OC(C)(C)C)CC1 (stereo not drawn) | -8.127
CC(C)Oc1cccc(CN2CCC(C(C)N3CCOCC3)CC2)c1 (stereo not drawn) | 8.799
Cc1noc(C)c1CN1CCC2(CC1)CCN(C(=O)c1cscn1)C2.O=C(O)C(F)(F)F | -11.08
CSc1ccc(NC(=O)NCC(O)C2CC2)cc1F (stereo not drawn) | -6.513
Cc1nccc(CNS(=O)(=O)N2CCCC2c2ccc(C)o2)n1 (stereo not drawn) | -6.689
Cc1ccc(OCC(=O)NC2CC2)nc1 | -4.219
CCC1(c2ccc(NS(=O)(=O)c3cccs3)cc2)CCC(=O)NC1=O (stereo not drawn) | 2.702
O=C(c1cccnc1)N1C[C@@H]2CC[C@H](C1)N(Cc1cc(F)ccc1F)C2 | -19.69
